Records with an inconclusive call do not appear. Calls of active or inactive are those of the source. The call rests on the fitted dose curve; in most records, active means well fitted curve in the direction sought with a large enough effect; inconclusive means small, poorly fitted or top-dose-only effect, or another doubt; inactive means no such curve, though single readings can be large; an effect the other way counts as inactive or inconclusive.
Legend:
[1] = biological target: Endonuclease 4 (Escherichia coli (strain K12)) (UniProt P0A6C1); assay: Counterscreen for APE1 Inhibitors: qHTS Validation Assay for Inhibitors of Endonuclease IV (AID 1708)
In short: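 E. coli EndoIV at 2 nM final, preincubated 15 min at room temperature with compound, then 50 nM TAMRA/BHQ-2 THF abasic-site duplex added. Buffer: 50 mM Tris-HCl pH 7.5, 50 mM NaCl, 2 mM MgCl2, 1 mM DTT, 0.01% Tween-20. Kinetic fluorescence increase, third minus first read.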

[2] = qHTS for differential inhibitors of proliferation of Plasmodium falciparum line 7G8 (AID 1815);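 further: potency means the concentration at half of the fitted maximal effect; parasite growth measured after three days of incubation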
[3] = qHTS for differential inhibitors of proliferation of Plasmodium falciparum line GB4 (AID 1816); settings: Potency: Plasmodium falciparum GB4 proliferation inhibition;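 further: potency means the concentration at half of the fitted maximal effect; parasite growth measured after 72 h incubation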
[4] = qHTS for differential inhibitors of proliferation of Plasmodium falciparum line 3D7 (AID 1876); further: potency means the concentration at half of the fitted maximal effect
[5] = qHTS for differential inhibitors of proliferation of Plasmodium falciparum line D10 (AID 1877);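 further: potency means the concentration at half of the fitted maximal effect; parasites grown with compound for 72 h before DNA staining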
[6] = qHTS for differential inhibitors of proliferation of Plasmodium falciparum line Dd2 (AID 1882); settings: Potency: Plasmodium falciparum Dd2 proliferation inhibition; further: series mostly up to about 29 µM; nearly all actives have a fitted effect of over 65% in size
In short: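 Dd2-infected erythrocytes (0.3% parasitemia, 2.5% hematocrit final) incubated with compound 72 h at 37 C, 5% CO2; lysed with saponin/Triton buffer containing SYBR Green I, incubated overnight in the dark, then read by fluorescence (485/535 nm). Normalized to 0.29 uM artemisinin and DMSO.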

[7] = qHTS for differential inhibitors of proliferation of Plasmodium falciparum line W2 (AID 1883); settings: Potency: Plasmodium falciparum W2 proliferation inhibition;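 further: potency means the concentration at half of the fitted maximal effect; parasites grown with compound for 72 h before lysis and staining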
[8] = qHTS for differential inhibitors of proliferation of Plasmodium falciparum line HB3 (AID 1886); settings: Potency: Plasmodium falciparum HB3 proliferation inhibition;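 further: potency means the concentration at half of the fitted maximal effect; parasites grown with compound for 72 h before SYBR Green readout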
[9] = biological target: Ferritin light chain (Equus caballus) (UniProt P02791); assay: qHTS Validation Assay for Identification of Novel General Anesthetics (AID 2323); further: series mostly up to about 77 µM
Chain of Ferritin light chain (Equus caballus) (P02791 2-175 limits assumed): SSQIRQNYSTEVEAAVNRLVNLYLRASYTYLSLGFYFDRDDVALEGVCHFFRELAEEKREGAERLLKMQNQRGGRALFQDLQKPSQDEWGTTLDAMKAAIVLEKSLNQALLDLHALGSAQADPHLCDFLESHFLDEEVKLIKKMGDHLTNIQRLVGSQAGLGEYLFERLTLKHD
In short: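 Horse-spleen apoferritin (10 uM) in PBS with 50% saturated 1-aminoanthracene; compounds pin-transferred, 10 min at room temperature. Fluorescence read at 380/535 nm, normalized to free 1-AMA and 1-AMA/apoferritin values; four-parameter Hill fit.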

[10] = biological target: ATP-dependent DNA helicase Q1 (Homo sapiens) (UniProt P46063); assay: qHTS Validation Assay for Inhibitors of RecQ-Like Dna Helicase 1 (RECQ1) (AID 2353)
Chain of ATP-dependent DNA helicase Q1 (Homo sapiens) (P46063 whole entry, looked up): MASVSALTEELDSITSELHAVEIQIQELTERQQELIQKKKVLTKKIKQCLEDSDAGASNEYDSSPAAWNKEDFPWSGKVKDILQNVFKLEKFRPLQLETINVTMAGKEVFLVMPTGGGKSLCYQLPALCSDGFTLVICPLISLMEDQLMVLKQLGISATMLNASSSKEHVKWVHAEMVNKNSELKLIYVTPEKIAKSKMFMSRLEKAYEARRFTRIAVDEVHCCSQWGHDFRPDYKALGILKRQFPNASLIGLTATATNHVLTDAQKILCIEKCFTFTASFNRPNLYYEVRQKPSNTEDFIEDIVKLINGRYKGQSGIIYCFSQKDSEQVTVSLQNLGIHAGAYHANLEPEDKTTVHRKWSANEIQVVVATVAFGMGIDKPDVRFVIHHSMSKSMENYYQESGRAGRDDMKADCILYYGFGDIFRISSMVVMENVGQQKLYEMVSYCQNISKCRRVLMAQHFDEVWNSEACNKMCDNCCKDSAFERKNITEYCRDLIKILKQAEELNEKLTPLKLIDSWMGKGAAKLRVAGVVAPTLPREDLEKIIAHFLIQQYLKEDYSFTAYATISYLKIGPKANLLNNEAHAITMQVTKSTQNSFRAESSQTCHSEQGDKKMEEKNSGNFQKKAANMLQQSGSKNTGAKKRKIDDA
In short: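 50 nM RECQ1T1 preincubated 15 min with compound in Tris pH 8.0 buffer with MgCl2, DTT, Tween-20 and 2.5 ug/ml poly(dI-dC); started with 200 nM TAMRA/BHQ-2 forked duplex and 2 mM ATP. Unwinding read as fluorescence (525/598 nm), two reads 2 h apart.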

[11] = biological target: RecQ-like DNA helicase BLM (Homo sapiens) (UniProt P54132); assay: qHTS Validation Assay for Inhibitors of Bloom's syndrome helicase (BLM) (AID 2364)
Chain of RecQ-like DNA helicase BLM (Homo sapiens) (P54132 whole entry, looked up): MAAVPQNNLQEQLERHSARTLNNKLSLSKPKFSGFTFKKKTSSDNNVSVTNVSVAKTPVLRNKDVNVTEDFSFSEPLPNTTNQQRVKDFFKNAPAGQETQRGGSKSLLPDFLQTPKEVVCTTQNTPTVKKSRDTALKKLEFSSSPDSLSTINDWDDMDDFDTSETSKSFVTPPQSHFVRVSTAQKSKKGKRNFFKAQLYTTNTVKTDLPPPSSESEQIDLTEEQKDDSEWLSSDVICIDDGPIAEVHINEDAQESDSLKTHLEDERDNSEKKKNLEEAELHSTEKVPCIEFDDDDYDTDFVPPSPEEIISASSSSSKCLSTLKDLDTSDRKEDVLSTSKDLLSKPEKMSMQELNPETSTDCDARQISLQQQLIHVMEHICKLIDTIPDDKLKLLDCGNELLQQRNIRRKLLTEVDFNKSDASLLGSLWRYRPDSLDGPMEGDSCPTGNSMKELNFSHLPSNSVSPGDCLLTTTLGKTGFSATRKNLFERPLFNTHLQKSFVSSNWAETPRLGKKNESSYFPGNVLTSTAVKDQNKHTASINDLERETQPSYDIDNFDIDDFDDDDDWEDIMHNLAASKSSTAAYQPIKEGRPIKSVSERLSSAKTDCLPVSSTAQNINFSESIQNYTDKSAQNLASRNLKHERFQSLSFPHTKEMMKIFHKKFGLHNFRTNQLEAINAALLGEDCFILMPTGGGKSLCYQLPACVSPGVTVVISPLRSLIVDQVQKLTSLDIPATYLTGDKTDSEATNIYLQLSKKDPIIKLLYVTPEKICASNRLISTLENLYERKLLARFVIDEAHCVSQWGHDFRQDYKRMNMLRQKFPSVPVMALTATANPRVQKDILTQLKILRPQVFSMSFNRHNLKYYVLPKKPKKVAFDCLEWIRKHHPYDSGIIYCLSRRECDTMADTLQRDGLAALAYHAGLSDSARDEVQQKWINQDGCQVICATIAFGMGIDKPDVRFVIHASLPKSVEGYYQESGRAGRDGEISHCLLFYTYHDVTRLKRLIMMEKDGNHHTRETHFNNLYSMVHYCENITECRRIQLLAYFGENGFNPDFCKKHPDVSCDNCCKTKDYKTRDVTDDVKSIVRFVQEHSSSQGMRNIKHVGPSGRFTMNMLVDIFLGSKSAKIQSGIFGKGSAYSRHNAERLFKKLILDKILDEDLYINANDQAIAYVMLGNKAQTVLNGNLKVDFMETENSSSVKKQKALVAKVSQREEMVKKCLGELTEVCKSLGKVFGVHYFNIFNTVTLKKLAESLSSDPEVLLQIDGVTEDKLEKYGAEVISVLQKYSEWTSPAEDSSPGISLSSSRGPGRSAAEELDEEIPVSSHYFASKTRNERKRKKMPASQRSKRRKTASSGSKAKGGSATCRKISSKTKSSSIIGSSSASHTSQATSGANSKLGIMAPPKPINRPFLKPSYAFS
In short: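 50 nM BLM preincubated 15 min at room temperature with compound in pH 8.0 Tris buffer containing 2.5 ug/ml poly(dI-dC); started with 200 nM TAMRA/BHQ-2 forked duplex and 2 mM ATP (final). Unwinding read as TAMRA fluorescence increase, two reads 2 h apart.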

[12] = Quantitative high throughput screen for delayed death inhibitors of the malarial parasite plastid, 96 hour incubation (AID 488745); further: potency means the concentration at half of the fitted maximal effect; nearly all actives have a fitted effect of over 70% in size
In short: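 Luciferase-expressing P. falciparum in erythrocytes (2% hematocrit, 0.1% parasitemia) incubated with compound for 96 h at 37 C, 5% CO2, in RPMI 1640 with 0.5% Albumax. Growth inhibition read as decreased luminescence.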

[13] = Quantitative high throughput screen for delayed death inhibitors of the malarial parasite plastid, 48 hour incubation (AID 488752); further: potency means the concentration at half of the fitted maximal effect; nearly all actives have a fitted effect of over 65% in size
In short: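 Erythrocytes infected with firefly luciferase-expressing P. falciparum (2% hematocrit, 0.1% parasitemia) cultured with compound for 48 h at 37 C, 5% CO2, in RPMI 1640/0.5% Albumax. Growth inhibition read as loss of luminescence.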

[14] = biological target: M-phase phosphoprotein 8 (Homo sapiens) (UniProt Q99549); assay: qHTS Validation Assay for Inhibitors for MPP8 Chromodomain Interactions with Methylated Histone Tails (AID 488949); further: top concentration of the series differs between compounds; nearly all actives have a fitted effect of over 55% in size
Chain of M-phase phosphoprotein 8 (Homo sapiens) (Q99549 whole entry, looked up): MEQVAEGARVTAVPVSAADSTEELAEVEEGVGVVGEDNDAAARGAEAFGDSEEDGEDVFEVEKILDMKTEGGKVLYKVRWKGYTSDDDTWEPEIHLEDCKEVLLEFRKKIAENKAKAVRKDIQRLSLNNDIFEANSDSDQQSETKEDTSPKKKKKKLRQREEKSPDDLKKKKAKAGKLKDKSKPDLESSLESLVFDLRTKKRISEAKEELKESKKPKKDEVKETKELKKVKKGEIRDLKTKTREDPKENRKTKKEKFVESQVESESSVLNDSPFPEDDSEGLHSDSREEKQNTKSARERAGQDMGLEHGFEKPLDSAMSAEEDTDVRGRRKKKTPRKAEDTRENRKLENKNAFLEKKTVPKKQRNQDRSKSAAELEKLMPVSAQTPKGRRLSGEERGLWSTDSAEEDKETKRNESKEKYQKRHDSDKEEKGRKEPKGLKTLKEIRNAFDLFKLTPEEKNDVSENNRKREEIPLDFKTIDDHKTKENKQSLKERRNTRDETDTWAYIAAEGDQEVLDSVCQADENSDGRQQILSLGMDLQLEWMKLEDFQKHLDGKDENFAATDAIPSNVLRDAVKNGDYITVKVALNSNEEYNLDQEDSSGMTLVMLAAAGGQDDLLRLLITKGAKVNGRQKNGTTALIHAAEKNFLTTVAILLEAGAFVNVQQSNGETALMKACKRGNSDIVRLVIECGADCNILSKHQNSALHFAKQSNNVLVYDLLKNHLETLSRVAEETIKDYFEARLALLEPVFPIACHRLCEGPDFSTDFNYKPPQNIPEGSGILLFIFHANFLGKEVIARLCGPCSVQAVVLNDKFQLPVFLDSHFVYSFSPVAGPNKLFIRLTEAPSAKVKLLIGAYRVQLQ
In short: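 MPP8 (50 nM) was pre-bound to 50 nM biotinylated H3(1-18)K9me3 peptide in PBS pH 7.4 with 0.01% Tween-20. Compounds were then added for 30 min at room temperature, and complex disruption was read by AlphaScreen with streptavidin donor and nickel-chelate acceptor beads.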

[15] = biological target: Transient receptor potential cation channel subfamily V member 1 (Homo sapiens) (UniProt Q8NER1); assay: HTS Assay for Compounds that Act as Enhancers of the Vanilloid Receptor 1 (AID 488979)
Chain of Transient receptor potential cation channel subfamily V member 1 (Homo sapiens) (Q8NER1 whole entry, looked up): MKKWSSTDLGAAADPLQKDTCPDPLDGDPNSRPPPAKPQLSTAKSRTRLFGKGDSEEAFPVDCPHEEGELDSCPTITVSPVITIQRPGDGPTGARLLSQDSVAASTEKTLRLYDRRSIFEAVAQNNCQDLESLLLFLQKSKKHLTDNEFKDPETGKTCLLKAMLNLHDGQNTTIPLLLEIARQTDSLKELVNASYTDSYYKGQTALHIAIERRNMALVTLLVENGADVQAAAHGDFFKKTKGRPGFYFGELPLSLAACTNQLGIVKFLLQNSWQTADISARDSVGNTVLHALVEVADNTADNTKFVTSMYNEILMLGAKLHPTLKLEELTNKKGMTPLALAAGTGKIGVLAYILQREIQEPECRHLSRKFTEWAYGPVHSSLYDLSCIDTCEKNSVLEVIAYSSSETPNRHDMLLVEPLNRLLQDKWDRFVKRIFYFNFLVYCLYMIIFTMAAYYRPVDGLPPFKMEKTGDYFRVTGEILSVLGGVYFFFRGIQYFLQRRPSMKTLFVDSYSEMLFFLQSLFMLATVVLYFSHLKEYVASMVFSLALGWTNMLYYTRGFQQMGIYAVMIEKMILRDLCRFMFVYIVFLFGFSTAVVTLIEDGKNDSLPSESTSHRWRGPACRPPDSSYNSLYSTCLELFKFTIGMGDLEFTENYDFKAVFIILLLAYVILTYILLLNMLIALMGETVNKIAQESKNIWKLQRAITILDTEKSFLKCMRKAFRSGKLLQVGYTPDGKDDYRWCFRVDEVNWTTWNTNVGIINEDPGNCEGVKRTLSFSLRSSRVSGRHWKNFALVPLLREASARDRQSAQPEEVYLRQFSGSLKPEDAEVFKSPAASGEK
In short: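 TRPV1 cells loaded with Fluo-8 calcium dye; compound added and Ca2+ signal (ex 480/em 520 nm) followed 3 min, then capsaicin at EC20 added and read 2 more min to detect enhancement.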

[16] = Validation screen for small molecules that induce DNA re-replication in SW480 colon adenocarcinoma cells (AID 504364)
In short: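 SW480 cells (250/well) exposed 48 h at 37 C, 5% CO2, then Hoechst-stained 40 min. Nuclear DNA content imaged by fluorescence scanning (405 nm excitation, 500-530 nm emission); re-replication scored as increased nuclei with elevated intensity.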

[17] = biological target: DNA dC->dU-editing enzyme APOBEC-3G (Homo sapiens) (UniProt Q9HC16); assay: qHTS for inhibitors of Vif-A3G interactions: Validation (AID 588379)
Chain of DNA dC->dU-editing enzyme APOBEC-3G (Homo sapiens) (Q9HC16 whole entry, looked up): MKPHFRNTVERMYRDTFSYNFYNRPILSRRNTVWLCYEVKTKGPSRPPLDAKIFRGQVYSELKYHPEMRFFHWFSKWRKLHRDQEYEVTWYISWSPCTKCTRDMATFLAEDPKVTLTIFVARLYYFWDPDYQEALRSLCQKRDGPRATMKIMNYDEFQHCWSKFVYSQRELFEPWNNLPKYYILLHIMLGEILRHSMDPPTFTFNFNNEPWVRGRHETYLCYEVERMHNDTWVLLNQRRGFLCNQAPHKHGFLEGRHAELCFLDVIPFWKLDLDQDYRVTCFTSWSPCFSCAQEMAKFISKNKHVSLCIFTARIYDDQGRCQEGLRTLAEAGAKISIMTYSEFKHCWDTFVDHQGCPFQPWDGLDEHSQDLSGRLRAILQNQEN
In short: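 HeLa cells stably expressing Vif and A3G-eYFP, 700 cells/well, incubated overnight at 37 deg C, then exposed to compound overnight at 37 deg C. Inhibition of Vif-mediated degradation read as increased yellow fluorescence (Ex 488/Em 500-530) by laser-scanning cytometry.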

[18] = test system: Zika virus NS2B-NS3 protease; assay: Primary screen GU AMC qHTS for Zika virus inhibitors (AID 1347154); further: nearly all actives have a fitted effect of over 70% in size
In short: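 Unlinked Zika NS2B hydrophilic domain–NS3 protease complex at 25 nM in 10 mM Tris-HCl pH 8.0, 0.01% Tween 20, with an AMC peptide substrate. Fluorescence change (340/450 nm) over 15 min at room temperature, normalized to controls, fitted to 4-parameter Hill.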

[19] = Primary qHTS for small molecule stabilizers of the endoplasmic reticulum resident proteome: Secreted ER Calcium Modulated Protein (SERCaMP) assay (AID 1508630)
In short: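 GLuc-SERCaMP-expressing SH-SY5Y cells, pretreated 16 h with compound, are challenged with thapsigargin to empty ER calcium stores; after 4 h, coelenterazine is added directly to the medium and luminescence is imaged.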

Measured: Potency

COc1[nH]c2ccc(F)cc2c1C(=O)OCC1CCN(CCNS(C)(=O)=O)CC1
active: [2] 7.94 µM | [3] 6.31 µM | [4] 7.08 µM | [5] 7.08 µM | [7] 10 µM | [8] 5.01 µM | [12] 14.7 µM | [13] 11.7 µM
inactive: [1] | [6] | [9] | [10] | [11] | [14] | [15] | [16] | [17] | [18] | [19]

From PubChem BioAssay (NCATS)
